Laboratory results from a collection of fitness landscapes (doi:10.1016/j.celrep.2020.107928).
Whole data set: some 81,000 sequences, median “one-hybrid fitness for binding NBS DNA” near -0.1, cut for the highest 2% near 0.36. Shown is part of a subset that was picked to be rich in the highest values.

B1: Caulobacter ParB omega fusion; a variant is named by its letters at X, in order, B8GW30 (parent)
chain: MESVVVGEPGMSEGRRGLGRGLSALLGEVDAAPAQAPGEQLGGSREAPIEILQRNPDQPRRTFREEDLEDLSNSIREKGVLQPILVRPSPDTAGEYQIVAGERAWRAAQRAGLKTVPIMVRELDDLAVLEIGIIENVQRADLNVLEEALSYKVLMEKFERTQENIAQTIGKSXSHVANXMRLLXLPDEVQSYLVSGELTAXHARAIAAAADPVALAKQIIEGGLSVRETEALARKAPNLSAGKSKGGRPPRVKDTDTQALESDLSSVLGLDVSIDHRGSTGTLTITYATLEQLDDLCNRLTRGI

Variants of: B1
Test: one-hybrid fitness for binding NBS DNA (the Noc-binding site; scaled: cognate 1, non-cognate 0); higher = stronger binding
Conditions: with NBS DNA site
How it was run: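 Selection: bacterial one-hybrid in E. coli USO, HIS3 reporter with the site 19 bp from the promoter, 48 hours at 37°C on M9-minus-histidine plus 0.1 mM IPTG and 5 mM 3-AT. Libraries were Caulobacter ParB with four randomised specificity codons, sequenced on Illumina before and after selection. Fitness is the rescaled log change in variant-to-wild-type read ratio, anchored to the cognate and non-cognate sites.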

one-hybrid fitness for binding NBS DNA, ≤ 0.2:
SRNN
GDKC
RTGY
ARHT
RTFI
IIAL
HVSG
PVMQ
YSMW
LTAH
AHPT
QKSM
NKRT
QKSG
QKGM
QKLY
DKRT
QKGG
TSRY
RQHL
HCVL
SCSP
SVIR
DSRA
DIFG
WLHF
EQLL
LLDV
GYFR
QKND
GYDR
FATT
GEDG
RIGQ
RAGG
RPGT
RAGF
RFGT
RNGT
CETT
LWGM
HAAD
HAFN
VLQG
QGVT
QKVG
DKKT
CKVS
ENAK
LWKN
VVCT
GSCC
HRFR
RRDD
RRDP
ADSL
MLMV
CATV
SVNP
VMPY
MHHD
QRLP
QCLH
QRLD
LGRE
ACPI
REGM
TASA
RQSD
RQSH
RQQD
RQDR
RQQP
RQPR
RQND
ARKV
NQVL
FWRE
DFAH
PFPI
KFHC
LPAH
KTKA
EELL
PSMT
RQHD
RQQG
RQGP
RQIR
RQHH
RQQK
RQGN
CNHR
SRDF
GICT
HHHV
ISLV
PQPQ
SHQT
RQQH
RQAP
RQKG
RQGH
RQGD
RQQN
IAMG
HHPA
HPHL
TLMC
PVFR
FHGR
QHHG
RYFG

one-hybrid fitness for binding NBS DNA, 0.343:
RRNC

one-hybrid fitness for binding NBS DNA, 0.603:
QRLS

one-hybrid fitness for binding NBS DNA, 0.403:
RIGT

one-hybrid fitness for binding NBS DNA, 0.462:
RCGT

one-hybrid fitness for binding NBS DNA, 0.559:
RQNR

one-hybrid fitness for binding NBS DNA, 0.443:
RAGT

one-hybrid fitness for binding NBS DNA, 0.401:
QKDT

one-hybrid fitness for binding NBS DNA, 0.368:
RQYR

one-hybrid fitness for binding NBS DNA, 0.468:
RQHS

one-hybrid fitness for binding NBS DNA, 0.639:
QKNT

one-hybrid fitness for binding NBS DNA, 0.441:
RQQT

one-hybrid fitness for binding NBS DNA, 0.526:
QKST

one-hybrid fitness for binding NBS DNA, 0.428:
QCVT

one-hybrid fitness for binding NBS DNA, 0.262:
RQFR

one-hybrid fitness for binding NBS DNA, 0.474:
RQSR

one-hybrid fitness for binding NBS DNA, 0.678:
RRNS

one-hybrid fitness for binding NBS DNA, 0.425:
RSGT

one-hybrid fitness for binding NBS DNA, 0.429:
RQQS

one-hybrid fitness for binding NBS DNA, 0.464:
QKLT

one-hybrid fitness for binding NBS DNA, 0.475:
RQQR

one-hybrid fitness for binding NBS DNA, 0.269:
QPVT

one-hybrid fitness for binding NBS DNA, 0.344:
RHGT

one-hybrid fitness for binding NBS DNA, 0.58:
RRDS

one-hybrid fitness for binding NBS DNA, 0.359:
RQLR

one-hybrid fitness for binding NBS DNA, 0.566:
QKGT

one-hybrid fitness for binding NBS DNA, 0.447:
RQGR

one-hybrid fitness for binding NBS DNA, 0.476:
RQHR

one-hybrid fitness for binding NBS DNA, 0.427:
RQAR

one-hybrid fitness for binding NBS DNA, 0.774:
QKKT

one-hybrid fitness for binding NBS DNA, 0.258:
RQVR

one-hybrid fitness for binding NBS DNA, 0.281:
RRNF

one-hybrid fitness for binding NBS DNA, 0.44:
QKVT

one-hybrid fitness for binding NBS DNA, 0.203:
QKNN

one-hybrid fitness for binding NBS DNA, 0.408:
RQGS

one-hybrid fitness for binding NBS DNA, 0.757:
QKRT

one-hybrid fitness for binding NBS DNA, 0.308:
QRLN

one-hybrid fitness for binding NBS DNA, 0.244:
RQWR

one-hybrid fitness for binding NBS DNA, 0.453:
QRLH

one-hybrid fitness for binding NBS DNA, 0.717:
RQRR

one-hybrid fitness for binding NBS DNA, 0.752:
RQKR
